Assay outcomes from PubChem.
CRFBP-R2 agonist: CRF-BP/CRF-R2 complex agonism; HEK293 CRF-R2/CRF-BP, calcium dye fluorescence (FLIPR); percent of saturating CRF peptide response; activation, % at 13.2 µM; 350,000 tested, 0.46% active; AID 588473;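 active means activation of at least 50%, plus an integration ratio under a set limit after plate pattern correction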;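 further: plate controls were neutral control wells without compound for no effect and CRF at EC100 for full effect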
TMEM16A act: activators or potentiators of mouse TMEM16A chloride channel. B-score at 10 µM. Q8BHY3. 340,000 tested, 0.3% active. HEK293 TMEM16A/YFP-H148Q/I152L, iodide quench fluorescence; hits give low values;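 active means fluorescence-ratio B-score plate-corrected deviation score at least 3 library SD below zero, with starting fluorescence score within 5 deviations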;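 further: channel opened by trigger with iodide after compound preincubation; score built on the fluorescence ratio of max minus min over baseline; more negative score means more quench and so TMEM16A activation or potentiation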
Target sequence (Q8BHY3 whole entry, looked up): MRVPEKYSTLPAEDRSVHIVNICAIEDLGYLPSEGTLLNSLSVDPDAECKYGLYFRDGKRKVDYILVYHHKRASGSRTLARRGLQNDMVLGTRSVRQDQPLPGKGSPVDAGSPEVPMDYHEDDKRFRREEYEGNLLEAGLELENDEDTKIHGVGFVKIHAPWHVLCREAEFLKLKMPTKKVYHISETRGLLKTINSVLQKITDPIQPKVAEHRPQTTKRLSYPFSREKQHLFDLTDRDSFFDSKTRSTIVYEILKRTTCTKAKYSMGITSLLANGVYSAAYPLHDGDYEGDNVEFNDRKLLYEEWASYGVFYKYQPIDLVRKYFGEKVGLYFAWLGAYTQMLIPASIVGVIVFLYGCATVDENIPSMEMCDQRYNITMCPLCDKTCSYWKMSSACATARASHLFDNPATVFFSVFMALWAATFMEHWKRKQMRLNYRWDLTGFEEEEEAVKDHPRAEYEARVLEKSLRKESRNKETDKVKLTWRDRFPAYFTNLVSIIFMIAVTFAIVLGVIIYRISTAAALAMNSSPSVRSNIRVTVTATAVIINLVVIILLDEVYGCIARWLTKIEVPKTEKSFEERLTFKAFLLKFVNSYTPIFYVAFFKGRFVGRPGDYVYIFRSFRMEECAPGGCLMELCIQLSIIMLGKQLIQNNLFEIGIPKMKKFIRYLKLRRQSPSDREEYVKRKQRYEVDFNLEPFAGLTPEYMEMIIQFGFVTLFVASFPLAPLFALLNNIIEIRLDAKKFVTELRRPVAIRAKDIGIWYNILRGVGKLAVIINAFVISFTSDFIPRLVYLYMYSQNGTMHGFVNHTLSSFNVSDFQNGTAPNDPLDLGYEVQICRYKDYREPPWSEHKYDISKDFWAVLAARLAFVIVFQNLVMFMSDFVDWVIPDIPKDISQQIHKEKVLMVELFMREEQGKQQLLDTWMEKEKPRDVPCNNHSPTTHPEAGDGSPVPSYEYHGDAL
CRFBP-R2 block: CRF-BP/CRF-R2 complex antagonism; HEK293 CRF-R2/CRF-BP, CRF-induced calcium fluorescence; AID 588475; 350,000 tested, 0.59% active; inhibition, % at 11.8 µM;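 active means inhibition of the ligand-induced calcium signal above about 50% at the single tested concentration, limit read from the data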
NR3A LBD binder: modulates the human NR3A ligand-binding domain; 340,000 tested, 2.5% active; Tm shift relative to glycine control, % at 25 µM; NR3A LBD differential scanning fluorimetry, Tm shift; 0% = protein alone, 100% = glycine-bound protein;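 active means melting temperature shift of at least 10% of the positive control shift, at one fixed dose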
ANO1 block: inhibitors of mouse TMEM16A calcium-activated chloride channel; Q8BHY3; HEK293 TMEM16A/YFP iodide influx fluorescence, ionomycin; normalized B-score (activity score, 25-100; higher = stronger inhibition) at 10 µM; 310,000 tested, 1.2% active;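 active means ratio plate-corrected score three or more library SD toward inhibition, starting fluorescence score within five deviations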;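 further: score derived from kinetic fluorescence span divided by baseline fluorescence per well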
MPTP inh: inhibitors of mitochondrial permeability transition pore; 360,000 tested, 1.4% active; isolated mouse mitochondria, Ca2+ swelling absorbance, 30 min; AID 602449; inhibition, % at 10 µM;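 active means inhibition of 50% or more, scaled per plate between neutral and stimulator controls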;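 further: 0% = DMSO wells given calcium and 100% = 1 mM EGTA wells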
An asterisk follows results filed as active; i = inactive; nt = no result shown. Most compounds without a hit are left out; they make up all but 5.1% or so of the library.

SMILES	CRFBP-R2 agonist	TMEM16A act	CRFBP-R2 block	NR3A LBD binder	ANO1 block	MPTP inh
O=C(COC(=O)c1ccc(O)cc1)Nc1ccc(Cl)cc1C(=O)c1ccccc1	-1	i	-3	18*	i	11
Cc1cccc(N2C(=O)NC(=O)/C(=C/c3ccc(N4CCOCC4)cc3)C2=O)c1	7	i	-15	0	i	4
COc1ccc2c3c([nH]c2c1)C(C)=NCC3	4	i	-24	1	i	1
O=C1NC(=O)N(CCNc2ncc(C(F)(F)F)cc2Cl)C(=O)C1/C=N/OCc1c(F)cccc1Cl (stereo unspecified)	-3	i	62*	-1	i	1
Cc1cccc(N2C(=O)NC(=O)/C(=C\c3ccc(N4CCOCC4)cc3)C2=O)c1	3	i	72*	0	i	21
C=CCn1c(O)c(C(C)=NCCN2CCOCC2)c(=O)[nH]c1=O	-1	i	1	3	i	0
CN(C)c1ccc(C(=O)N/N=C/C23CC[C@@H](O)CC2(O)CC[C@@H]2[C@@H]3CCC3(C)C(C4=CC(=O)OC4)CCC23O)cc1 (stereo partly specified)	2	i	54*	0	i	0
CCCC[N+]1(C)[C@@H]2CC(OC(=O)[C@H](CO)c3ccccc3)C[C@H]1[C@@H]1O[C@@H]12 (stereo partly specified)	0	-10*	2	2	i	4
CCN1C(=O)C(=C/C=C/c2ccco2)C(=O)N(CC)C1=S	50*	i	-91	-5	i	3
OC1(c2ccc(F)cc2)CCNC1 (stereo unspecified)	1	i	1	1	i	0
C[C@]12CC[C@H]3[C@@H](CCC4=CC(=O)CC[C@@]43O)[C@@H]1CCC2=O	1	i	16	7	i	1
COC(=O)C(Cc1ccc(N(CCCl)CCCl)cc1)N=Cc1ccccc1O (stereo unspecified)	1	i	67*	0	i	0
Cn1c(O)c(/C=C2\C=Nc3ccccc32)c(=O)n(C)c1=O	4	-4.8*	-18	2	i	1
CCCCCCC(=O)c1c(O)n(-c2ccccc2OC)c(=O)[nH]c1=O (tested in a mixture with another compound)	-1	i	-18	-2	i	3
CCC(C)C1N=C(c2ccccc2)c2cc(Cl)ccc2N(CC(=O)NCc2ccco2)C1=O (stereo unspecified)	4	i	55*	0	i	-1
CC[C@H]1CN2CCC1C[C@H]2[C@H](O)c1ccnc2ccc(OC)cc12 (stereo partly specified)	-1	i	-18	-1	i	3
CC(=O)OCC[N+](C)(C)C	26	-9.6*	-17	0	i	-5
COc1ccc(/C=C2/C(=O)NC(=O)N(c3ccccc3)C2=O)cc1CN1C(=O)c2ccccc2C1=O	-1	i	-14	-1	i	48
CCCCn1c(=O)c(C(=O)Nc2cnccn2)c(O)c2ccccc21	0	nt	-29	4	100*	0
O=c1cccc2n1C[C@H]1C[C@@H]2CN2CCCC[C@@H]12	3	i	3	-1	i	0
CCN(CC)CCN=C(C)c1c(O)n(-c2ccccc2OC)c(=O)[nH]c1=O	5	i	87*	3	i	0
COc1ccc(OCC(=O)N2CCN(Cc3ccc4c(c3)OCO4)CC2)cc1	4	i	32	0	i	1
COC(=O)C1=C(c2ccc(C(C)=O)cc2)C[C@@H]2CC[C@H]1N2C(=O)N1CCC(O)(c2ccc(Cl)cc2)CC1	-1	i	30	-1	nt	0
Cc1ccc(N2C(=O)NC(=O)/C(=C\c3cc(C)n(-c4sc5c(c4C#N)CCCC5)c3C)C2=O)cc1	18	i	-96	-3	25*	8
CC(=O)Nc1ccc(C(=O)OCC(=O)Nc2ccc(Cl)cc2C(=O)c2ccccc2)cc1	3	i	-83	-2	i	-2
SMILES	CRFBP-R2 agonist	TMEM16A act	CRFBP-R2 block	NR3A LBD binder	ANO1 block	MPTP inh
Oc1c(Br)cc(Br)cc1Oc1ccc(Br)cc1Br	nt	nt	nt	nt	100*	nt
O=C1NC(=O)N(c2cccc(Cl)c2)C(=O)/C1=C\c1ccc(Sc2nc3ccccc3[nH]2)o1	19	i	-44	-5	i	40
Cc1ccc2c(c1)CC1(CN2C)C(=O)NC(=O)N(c2cc(C)ccc2C)C1=O (stereo unspecified)	-3	i	-7	-2	25*	1
O=S(=O)(c1ccccc1)C1CN1c1c(F)c(F)c(F)c(F)c1F (stereo unspecified)	nt	nt	nt	nt	nt	1
Cc1ccccc1NS(=O)(=O)c1ccc(OCC(=O)N2CCN(C)CC2)cc1	0	i	3	0	i	-2
CCn1c(O)c(C=NCCN2CCOCC2)c(=O)[nH]c1=S	2	i	-1	0	i	1
Cc1cccc(C(O)(C(=O)O)c2ccccc2)c1 (stereo unspecified)	4	i	10	-1	nt	-2
COc1ccccc1NC(=O)c1cn(CCC#N)nc1-c1cccc(Cl)c1	-2	i	4	0	i	0
O=P(/C(=N/O)N1CCOCC1)(N1CCOCC1)N1CCOCC1	-3	i	55*	-1	i	-1
Cc1cc(C)cc(N2C(=O)NC(=O)/C(=C\c3cccn3-c3ccccc3)C2=O)c1	10	i	-99	24*	i	5
COC(=O)c1c(C)n(Cc2ccccc2)c2ccc(O)cc12	-3	i	9	14*	i	1
CCOC(=O)c1cccc([P+](=O)O)c1	-1	i	6	-1	i	0
Cc1ccc2nsnc2c1-n1c(C)nc2ccccc2c1=O	-2	i	15	17*	i	0
CCOP(=S)(OCC)Oc1cc(C)nc(C(C)C)n1	0	i	5	-2	nt	-1
CC(NC(=O)N1CC1(C)C)c1ccccc1 (stereo unspecified)	2	i	-26	1	nt	-2
Nc1c(C(=O)NCCCc2ccccc2)c2nc3ccccc3nc2n1Cc1cccs1	2	i	-25	22*	i	6
CC1(CCO)C(=O)NC(=S)NC1=O	2	i	-2	0	nt	-1
C=C1C(C)C2C(Cc3ccccc3)NC(=O)C23OC(=O)/C=C/C(O)CCCC(C)C/C=C/C3C1O (stereo unspecified)	1	i	17	2	nt	-1
C1CCC(NC2CCCCC2)CC1	0	i	6	-1	nt	1
COC(=O)C1=C(c2ccc(C(C)=O)cc2)C[C@@H]2CC[C@H]1N2C(=O)NCc1ccc(C(F)(F)F)cc1	68*	i	-16	0	nt	-2
